Measured values as given in PubChem BioAssay AID588335 (The Scripps Research Institute Molecular Screening Center, 2011).
About 4,500 (1.2%) of roughly 360,000 compounds were called active. What follows is part of a selection rich in actives, with near analogues and random picks from the rest. Unmarked numbers belong to inactive results. Cut-off read from the data, not from the text of the source: active = inhibition above about 30%; inactive = the rest.

Experiment: inhibition of GDH and TPI enzymes – biochemical, absorbance, full deck, artefact control for M. tuberculosis FBA inhibitor project, primary screen (AID 588335);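 note: 0% = DMSO wells and 100% = wells lacking the enzyme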
Settings: GDH-TPI coupled enzyme counterscreen, NADH absorbance; at 4.8 µM; stronger effect = higher value

SMILES	inhibition
Cn1cnnc1Sc1ccc(S(C)(=O)=O)cc1[N+](=O)[O-]	13%
Cc1ccc(C(=O)N/C(=C\c2cn(S(=O)(=O)N(C)C)c3ccccc23)C(=O)N2CCCC2)cc1	-3.45%
Cc1nc(Cl)cc(N/N=C/c2ccccc2)n1	39.2% (active)
C/C(=N\NS(=O)(=O)c1cccc([N+](=O)[O-])c1)c1cc2ccccc2o1	22.8%
Cc1ccc(C(=O)N/N=C\c2cc(Br)c(Br)o2)cn1	9.96%
O=C(N/N=C/c1ccco1)c1ccc(C(=O)N/N=C/c2ccco2)o1	47.5% (active)
O=C(Nc1nnc(Cc2ccc(Cl)cc2)s1)c1ccncc1	16.2%
COc1ccc(/C=C(/NC(=O)c2ccccc2)C(=O)Nc2cccc(C(=O)O)c2)cc1	29.7%
NC(=O)CC(NC(=O)Cc1ccc(Br)cc1)c1ccc(NC2CC3CCC2C3)c([N+](=O)[O-])c1 (stereo unspecified)	-1.99%
CCOc1ccc(-n2c(SCC(=O)Nc3ccc(OC)cc3)nc3sc4c(c3c2=O)CCN(C)C4)cc1	19.9%
C[C@H]1CN([C@@H](C)CO)C(=O)CCCn2cc(nn2)CO[C@@H]1CN(C)S(=O)(=O)c1ccc(-c2ccccc2)cc1	5.15%
Cc1ccc(-n2nc3c(c2NC(=O)CCC2CCCCC2)CS(=O)C3)cc1 (stereo unspecified)	-6.57%
CN(CC(=O)NCCc1ccc(S(N)(=O)=O)cc1)CC(=O)Nc1ccc(Cl)cc1	2.64%
O=S(=O)(NCc1ccccc1Cl)c1cnc[nH]1	5.02%
CCCCN1C(=O)c2ccc(C(=O)Nc3ccc(S(=O)(=O)N(C)C)cc3)cc2C1=O	2.95%
Cc1ccc(-c2cc(C(=O)N/N=C/C=C/c3ccccc3)n[nH]2)o1	36.6% (active)
COc1ccccc1C1=CC(=O)CCC1	10.9%
Cc1onc(-c2ccccc2)c1-c1nnc(COC(=O)c2ccc(N(C)C)cc2)o1	16.8%
Cc1nonc1C(=O)N/N=C/c1ccc(O)cc1	29.1%
O=C(CNC(=O)c1ccccc1Br)NNC(=O)c1cccs1	-3.45%
O=C(NCCCNC(=O)c1ccccc1Cl)c1cnccn1	-2.33%
COc1ccc(N(CC(=O)N/N=C/c2cccs2)S(=O)(=O)c2ccc(OC)c(OC)c2)cc1	7.97%
Cn1c(NC(=O)c2ccccc2)nc2ccccc21	41.4% (active)

SMILES	inhibition
CCOC(=O)c1c(C(C#N)C#N)cc(C)nc1C	34.7% (active)
CCN(CC(=O)NC(C)C)C(=O)c1cc(S(=O)(=O)N2CCCCC2)ccc1N1CCCCC1	2.16%
CC(C)NC(=O)NCCCCCCS(C)=O (stereo unspecified)	16.7%
Oc1ccc(C2Nc3cccc4cccc(c34)N2)cc1	32.9% (active)
COc1ccc(/C=C2\N=C3CCCN3C2=O)cc1	45.7% (active)
O=C(Nc1ccccc1F)c1cc(S(=O)(=O)N2CCCCC2)cs1	-3.77%
O=C(CNC(=O)Cc1ccccc1)NCC(=O)OCC(=O)c1ccccc1Cl	4.58%
Nc1nnn(CC(=O)N/N=C/c2ccccc2)n1	10.1%
CCOC(=O)C=Cc1ccc(C(=O)OCC)[nH]1	46.3% (active)
COc1cc(C(F)(F)F)nc2c(Br)c(C(C)(C)C)nn12	11.5%
Oc1ccc(/C=N/N(Cc2ccccc2)c2ccccc2)cc1	11.2%
Cn1cccc1/C=N/NC(=O)c1ccc(OC(F)(F)C(F)F)cc1	35.9% (active)
FC(F)(F)c1ccc2c3n(nc2c1)CCN=C3c1ccc(Cl)cc1	9.17%
Cc1[nH]n(C)c(=O)c1C(=O)c1c(-c2c(Cl)cccc2Cl)noc1C	10.3%
O=C(Cn1cc2c(n1)CCCCC2)NCCN1CCOCC1	-6.93%
CCN(CC)C(=O)CSc1nc2ccccc2n1CC(=O)N1CCN(c2ccccc2OC)CC1	-6.21%
Cc1ccc(S(=O)(=O)N2CCOCC2)cc1C(=O)OC1CCCCC1=O (stereo unspecified)	-12.1%
CCOc1ccc(-n2c(SCC(=O)OC)nc3sc4c(c3c2=O)CCN(C)C4)cc1	22.9%
Cc1ccc(NC(=O)c2nc[nH]c2C(=O)N2CCCCC2)c(C(=O)c2ccccc2)c1	16.6%
CSc1ncccc1C(=O)Nc1nc2ccc(F)cc2s1	8.2%
O=C(Cc1ccsc1)N1CCN(S(=O)(=O)c2cc(C(F)(F)F)cc(C(F)(F)F)c2)CC1	6.47%
Cc1ccc(C(=O)N/C(=C\c2cn(C)c3ccccc23)C(=O)N2CCN(C)CC2)cc1	18.5%
O=C(NNc1ccccc1Cl)C(O)(c1cccc(C(F)(F)F)c1)c1cccc(C(F)(F)F)c1	10.2%

SMILES	inhibition
CCn1c(=O)c2cc(C(=O)Nc3cccc(C(C)=O)c3)sc2c2ccccc21	-0.68%
Cc1ccc(OCCCC(=O)Nc2ccc(S(=O)(=O)Nc3cc(C)nc(C)n3)cc2)cc1	-1.42%
CC(NC(=O)C(=O)Nc1nccs1)c1ccccc1 (stereo unspecified)	9.56%
COc1ccc2sc(-c3ccccc3OC)c(-c3ccc(OCCN4CCCC4)cc3)c2c1	8.81%
O=C1C(=O)N(CCCN2CCOCC2)C(c2ccc([N+](=O)[O-])cc2)/C1=C(\O)c1ccc2c(c1)OCCO2 (stereo unspecified)	33.9% (active)
O=c1c2ccccc2nc2n1C(CSCc1ccccc1)CS2 (stereo unspecified)	2.03%
O=S(=O)(Nc1ccccc1)c1ccc(NS(=O)(=O)c2cccs2)cc1	14.9%
C/C(=N\NC(=O)c1cccnc1)c1ccc(-n2ccnc2)cc1	12.6%
COc1ccc(C2=NS(=O)(=O)N(C)C(C(=O)N3CCCCC3)=C2)cc1	24.4%
O=C1NC(=O)C(CCc2ccccc2)(c2ccccc2)N1 (stereo unspecified)	2.63%
COc1ccc(/C=N/OCc2ccccc2C#N)c(OC)c1	-3.57%
CCOC(=O)c1c(NC(=S)NC(=O)/C=C/c2cccs2)sc(C)c1C	-3.37%
COc1ccccc1CN1CCN(C(=O)Cc2ccccc2)CC1	6.8%
N#Cc1ccc(Cn2cc(C(=O)c3ccco3)c3ccccc32)cc1	31.5% (active)
CCc1nn(CCCC(=O)Nc2ccc(C)cc2C)c(=O)c2cc3occc3n12	5.68%
COCCn1c(C)cc(C(=O)CN2c3cccc4cccc(c34)S2(=O)=O)c1C	3.51%
CN(C)Cc1ccc(F)cc1Sc1cc(Cl)ccc1Cl	6.23%
COc1ccc(/C=C/C(=O)Nc2ccc3c(c2)OCCO3)cc1OC	33.3% (active)
Cc1cc(-c2ccccc2)nc(N2CCC(C(=O)NC34CC5CC(CC(C5)C3)C4)CC2)n1	-1.41%
CCCN(CC(=O)NC(=O)NC1CCCCC1)CC(=O)Nc1cc(Cl)ccc1Cl	-7.58%
Cc1ccc(-n2nc3cc(C)c(NC(=O)c4cccnc4)cc3n2)cc1	15.4%
CC(=O)Nc1ccc(S(=O)(=O)Nc2nc3n(n2)C(c2ccccc2)CC(=O)N3)cc1 (stereo unspecified)	0.72%
COc1ccc(NC2=CC(=S)NC(C)(C)C2)cc1	31.3% (active)

SMILES	inhibition
CCc1ccc(C(=O)C(C)OC(=O)CN2C(=O)NC3(CCCC3)C2=O)cc1 (stereo unspecified)	6.99%
Cc1cccc(S(=O)(=O)N(C)C[C@H]2OCc3cnnn3CCCC(=O)N([C@@H](C)CO)C[C@H]2C)c1	-13.4%
COc1ccc(C(=O)Oc2ccc(-c3nnco3)cc2)cc1S(=O)(=O)N1CCOCC1	7.83%
CCN(CC)CCn1c(N)c(S(=O)(=O)c2ccccc2)c2nc3ccccc3nc21	31% (active)
CC1(C)CC(O)C(CCC(O)c2ccccc2)C(C)(C)N1 (stereo unspecified)	11.8%
CCOCCCNC(=O)C(NC(=O)c1ccc(=O)[nH]c1)c1ccc(Cl)cc1 (stereo unspecified)	14.7%
O=C(Nc1ccccc1C(=O)O)c1cc(S(=O)(=O)N2CCCCC2)cs1	-4.43%
COc1ccc(S(=O)(=O)NC(C)C(=O)NCc2ccncc2)cc1Cl (stereo unspecified)	-4.46%
COc1ccc(C(=O)NCC2CCCCC2)cc1S(=O)(=O)N1CCCC1	1.39%
CCc1nnc(NC(=O)c2ccco2)s1	15.9%
CC1(c2ccc(Cl)cc2Cl)NC(=O)N(CC(=O)Nc2cccnc2Cl)C1=O (stereo unspecified)	0%
O=C(NCc1ccncc1)C(=O)NCC1OCCN1S(=O)(=O)c1ccc(Br)cc1 (stereo unspecified)	3.11%
CC/C(=N\NC(=O)c1ccccc1O)c1c(O)n(Cc2ccccc2)c(=O)[nH]c1=O	57% (active)
COC(=O)C(C(=O)Nc1cccc(Cl)c1C)C1CCCC1 (stereo unspecified)	2.59%
CCN(/N=C/c1ccccc1)c1cc(=O)n(C)c(=O)[nH]1	36.7% (active)
CC(=O)n1cc([C@@H]2C=C(C(=O)N3CCN(Cc4ccc5c(c4)OCO5)CC3)O[C@H](OCc3ccc(CO)cc3)C2)c2ccccc21	-1.76%
CC(=O)C1=C(O)C(=O)N(c2ccc(Br)cc2)C1c1ccc([N+](=O)[O-])cc1 (stereo unspecified)	21.6%
COC(=O)C(C(=O)Nc1cccc(C)n1)C1CCCCCC1 (stereo unspecified)	14.9%
O=C1Nc2ccc([N+](=O)[O-])cc2C1=Nc1cccc(CO)c1	15.1%
O=C(c1cccs1)C1C(c2ccc(Br)cc2)NC(=S)NC1(O)C(F)(F)F (stereo unspecified)	12.2%
CCn1ccnc1CNC(=O)CC1C(=O)NCCN1CCCc1ccccc1 (stereo unspecified)	1.04%
COc1ccccc1/C=C/C=N/NC(=O)CN1CCN(Cc2ccccc2)CC1	49.7% (active)
